Several values for one entry are separate records, joined by “and”; a condition that tells them apart may be missing. Equal entries are not always repeated. Screen size: about 5,500 compounds; about 2,000 (36%) were called active. Inconclusive results (about 18%) are left out. Cut-off read from the data, not from the text of the source: active = normalized growth mostly below about 0.91 (no sharp cut-off); inconclusive = no clear call, values can overlap the other calls; inactive = mostly above about 0.92. The list shows a part of the results.
Assay: chemical genetic growth profiling, strain panel (AID 1159580);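 note: tested at 20 µM; growth read once vehicle control cultures reached saturation at 30 °C; 1 = growth at the plate median or of vehicle wells; lower values mean less growth of the strain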
Details: S. cerevisiae deletion strains, growth OD
[1] = locus YGR078C, strain PAC10, hits give low values
[2] = locus YJR075W, strain HOC1, hits give low values
[3] = locus YMR263W, strain SAP30, hits give low values
[4] = locus YMR307W, strain GAS1, hits give low values

Measured: normalized growth

CN1C2CCC1CC(OC(=O)c1cc(Cl)cc(Cl)c1)C2 (stereo not drawn)
inactive: locus YAL040C, strain CLN3, hits give low values 1 | locus YCL061C, strain MRC1 (second series), hits give low values 1 | locus YDR363W, strain ESC2, hits give low values 0.99 | locus YER002W, strain NOP16, hits give low values 0.997 | [1] 1.01 | [2] 0.997 | [3] 0.999 | [4] 1 | locus YNL175C, strain NOP13, hits give low values 1.01 | locus YNL197C, strain WHI3, hits give low values 1.01 | locus YNL224C, strain SQS1, hits give low values 1.03 | locus YNL322C, strain KRE1, hits give low values 0.996 | locus YOR083W, strain WHI5 (second series), hits give low values 1.01 | locus YPL241C, strain CIN2, hits give low values 1

CN1C2C[C@H](OC(=O)[C@H](CO)c3ccccc3)C[C@H]1[C@@H](O)C2
inactive: locus YAL021C, strain ccr4, hits give low values 0.979 | locus YAL026C, strain drs2, hits give low values 1.04 | locus YAL030W, strain snc1, hits give low values 1.02 | locus YBL061C, strain skt5, hits give low values 1.03 | locus YBR009C, strain hhf1, hits give low values 1.01 | locus YBR021W, strain FUR4, hits give low values 0.995 | locus YBR023C, strain chs3, hits give low values 1.02 | locus YBR171W, strain sec66, hits give low values 1.01 | locus YBR229C, strain ROT2, hits give low values 1.01 | locus YBR231C, strain swc5, hits give low values 1.02 | locus YBR279W, strain paf1, hits give low values 1.02 | locus YCL011C, strain gbp2, hits give low values 1.01 | locus YCL016C, strain dcc1, hits give low values 0.998 | locus YCL029C, strain bik1, hits give low values 0.997 | locus YCL069W, strain vba3, hits give low values 1.01 | locus YCR088W, strain abp1, hits give low values 1.01 | locus YDL005C, strain med2, hits give low values 1.03 | locus YDL035C, strain GPR1, hits give low values 1.02 | locus YDL040C, strain nat1, hits give low values 1.02 | locus YDL074C, strain BRE1, hits give low values 1.01 | locus YDL101C, strain DUN1, hits give low values 1.01 | locus YDL134C, strain PPH21, hits give low values 1.01 | locus YDL185W, strain tfp1, hits give low values 0.992 | locus YDL192W, strain arf1, hits give low values 0.995 | locus YDR001C, strain nth1, hits give low values 1.02 | locus YDR069C, strain doa4, hits give low values 1.03 | locus YDR101C, strain arx1, hits give low values 1 | locus YDR137W, strain rgp1, hits give low values 1.03 | locus YDR159W, strain sac3, hits give low values 1.05 | locus YDR162C, strain NBP2, hits give low values 1.02 | locus YDR195W, strain ref2 1.01 | locus YDR297W, strain sur2, hits give low values 1.02 | locus YDR318W, strain mcm21, hits give low values 1 | locus YDR334W, strain swr1, hits give low values 1.01 | locus YDR335W, strain msn5, hits give low values 1.02 | locus YDR388W, hits give low values 1 | locus YDR392W, strain spt3, hits give low values 0.911 | locus YDR502C, strain sam2, hits give low values 1.01 | locus YEL003W, strain gim4, hits give low values 1.03 | locus YEL037C, strain rad23, hits give low values 1.01 | locus YEL061C, strain CIN8 (second series), hits give low values 1.02 | locus YEL061C, strain CIN8, hits give low values 1.01 | locus YER015W, strain faa2, hits give low values 1.01 | locus YER016W, strain bim1, hits give low values 1.03 | locus YER110C, hits give low values 1 | locus YER111C, strain swi4, hits give low values 1.02 | locus YER155C, strain BEM2 (second series), hits give low values 1.02 | locus YER155C, strain BEM2, hits give low values 1.01 | locus YER167W, strain BCK2, hits give low values 1 | locus YFR010W, strain ubp6, hits give low values 1.04 | locus YGL078C, strain dbp3, hits give low values 0.999 | locus YGL086W, strain mad1, hits give low values 0.993 | locus YGL167C, strain pmr1, hits give low values 1.02 | locus YGL173C, strain kem1, hits give low values 1.03 | locus YGL227W, strain vid30, hits give low values 1.02 | locus YGL240W, strain doc1, hits give low values 1.02 | locus YGL248W, strain PDE1, hits give low values 1.01 | locus YGL253W, strain hxk2, hits give low values 1.04 | [1] 1.01 | locus YGR135W, strain pre9, hits give low values 1 | locus YGR229C, strain SMI1, hits give low values 1.02 | locus YGR252W, strain gcn5, hits give low values 0.955 | locus YHR013C, strain ard1, hits give low values 1.01 | locus YHR027C, strain rpn1, hits give low values 1.01 | locus YHR030C, strain SLT2, hits give low values 1.01 | locus YHR079C, strain IRE1 (second series), hits give low values 1 | locus YHR079C, strain IRE1, hits give low values 0.992 | locus YHR094C, strain hxt1, hits give low values 0.992 | locus YHR129C, strain ARP1, hits give low values 1.01 | locus YHR142W, strain chs7, hits give low values 1.03 | locus YHR200W, strain rpn10, hits give low values 1 | locus YIL066C, strain RNR3, hits give low values 1.02 | locus YIL073C, strain SPO22, hits give low values 1.01 | locus YIL125W, strain kgd1, hits give low values 0.991 | locus YIR030C, strain dcg1, hits give low values 0.99 | locus YJL092W, strain hpr5, hits give low values 1.02 | locus YJL095W, strain BCK1 (second series), hits give low values 1.01 | locus YJL095W, strain BCK1, hits give low values 1.02 and 1 | locus YJL115W, strain asf1, hits give low values 1.01 | locus YJL129C, strain trk1, hits give low values 1.02 | locus YJL134W, strain LCB3, hits give low values 1.01 | locus YJL154C, strain vps35, hits give low values 1.02 | locus YJL164C, strain tpk1, hits give low values 0.996 | locus YJL166W, strain qcr8, hits give low values 1.03 | locus YJL168C, strain set2, hits give low values 1 | locus YJL187C, strain SWE1 (second series), hits give low values 1.01 | locus YJR043C, strain POL32, hits give low values 1.03 | locus YJR066W, strain TOR1, hits give low values 0.96 | [2] 1.01 | locus YKL009W, strain mrt4, hits give low values 1.01 | locus YKL068W, hits give low values 0.987 | locus YKL085W, strain MDH1 (second series), hits give low values 1.01 | locus YKL085W, strain MDH1, hits give low values 1.01 | locus YKL160W, strain elf1, hits give low values 1 | locus YKL190W, strain CNB1, hits give low values 1.01 | locus YKR001C, strain vps1, hits give low values 0.981 | locus YKR026C, strain gcn3, hits give low values 1.01 | locus YKR091W, strain srl3, hits give low values 1.02 | locus YLL001W, strain dnm1, hits give low values 1.02 | locus YLL026W, hits give low values 1.02 | locus YLL041C, strain sdh2, hits give low values 1.02 | locus YLR027C, strain aat2, hits give low values 1.03 | locus YLR039C, strain RIC1, hits give low values 1.03 | locus YLR058C, strain SHM2, hits give low values 1.01 | locus YLR102C, strain apc9, hits give low values 0.997 | locus YLR113W, strain HOG1, hits give low values 0.978 | locus YLR221C, strain rsa3, hits give low values 1.02 | locus YLR258W, strain gsy2, hits give low values 1.02 | locus YLR262C, strain YPT6 (second series), hits give low values 1.03 | locus YLR262C, strain YPT6, hits give low values 1.05 | locus YLR268W, strain sec22, hits give low values 0.995 | locus YLR320W, strain mms22, hits give low values 1.04 | locus YLR330W, strain CHS5, hits give low values 1.01 | locus YLR342W, strain FKS1 (second series), hits give low values 1.02 | locus YLR342W, strain FKS1, hits give low values 1.02 | locus YLR357W, strain rsc2, hits give low values 1 | locus YLR370C, strain arc18, hits give low values 1.01 | locus YLR371W, strain rom2, hits give low values 0.989 | locus YLR384C, strain iki3, hits give low values 1.02 | locus YLR418C, strain cdc73, hits give low values 0.991 | locus YML016C, strain PPZ1, hits give low values 1.01 | locus YML032C, strain rad52, hits give low values 0.99 | locus YML120C, strain ndi1, hits give low values 1 | locus YML124C, strain tub3, hits give low values 1 | locus YMR058W, strain fet3, hits give low values 1.03 | locus YMR078C, strain ctf18, hits give low values 0.999 | locus YMR125W, strain sto1, hits give low values 0.983 | locus YMR129W, hits give low values 1.02 | locus YMR205C, strain PFK2, hits give low values 1.04 | locus YMR223W, strain ubp8, hits give low values 1.02 | locus YMR231W, strain pep5, hits give low values 1.01 | [3] 1.01 | [4] 0.97 | locus YNL067W, strain RPL9B, hits give low values 1.01 | locus YNL071W, strain lat1, hits give low values 1.02 | locus YNL183C, strain NPR1, hits give low values 0.96 | locus YNL209W, strain ssb2, hits give low values 1.04 | locus YNL233W, strain BNI4, hits give low values 0.992 | locus YNL248C, strain rpa49, hits give low values 0.941 | locus YNL250W, strain rad50, hits give low values 1 | locus YNL271C, strain bni1, hits give low values 0.99 | locus YNL298W, strain CLA4, hits give low values 1.02 | locus YNL307C, strain MCK1, hits give low values 0.995 | locus YNL322C, strain KRE1 (second series), hits give low values 1.01 | locus YNR049C, strain mso1, hits give low values 1.01 | locus YNR052C, strain pop2, hits give low values 0.992 | locus YOL006C, strain TOP1, hits give low values 0.998 | locus YOL012C, strain htz1 0.77 | locus YOL147C, strain pex11, hits give low values 1 | locus YOR001W, strain rrp6, hits give low values 1.04 | locus YOR061W, strain CKA2, hits give low values 1.01 | locus YOR069W, strain VPS5, hits give low values 1.01 | locus YOR070C, strain gyp1, hits give low values 1.03 | locus YOR080W, strain dia2, hits give low values 1.02 | locus YOR083W, strain WHI5, hits give low values 1.01 | locus YOR106W, strain vam3, hits give low values 0.994 | locus YOR136W, strain idh2, hits give low values 0.992 | locus YOR144C, strain elg1, hits give low values 0.997 | locus YOR184W, strain ser1, hits give low values 1.02 | locus YOR231W, strain MKK1, hits give low values 0.99 | locus YOR265W, strain rbl2, hits give low values 1.01 | locus YOR270C, strain vph1, hits give low values 1.07 | locus YOR290C, strain snf2, hits give low values 0.969 | locus YOR316C, strain cot1, hits give low values 1 | locus YPL051W, strain arl3, hits give low values 1 | locus YPL078C, strain atp4, hits give low values 0.984 | locus YPL106C, strain sse1, hits give low values 1.01 | locus YPL240C, strain hsp82, hits give low values 1.02 | locus YPL256C, strain CLN2, hits give low values 1 | locus YPR119W, strain clb2, hits give low values 1 | locus YPR141C, strain kar3, hits give low values 0.995 | locus YPR163C, strain tif3, hits give low values 1.02 | locus YPR167C, strain met16, hits give low values 1 | strain wtn01, hits give low values 0.986
